# Measurements taken from the supplement of paper PMC5662767.
# Counter-ions that a name gives are not always drawn.
# System: Drosophila S2 cl14 SmoIP sensor cells
# Assay: normalized SmoIP GFP fluorescence (untreated unstimulated = 0%, untreated Hh-stimulated = 100%); higher = more Smo activation sensor fluorescence
# Conditions: compound concentration: 2 uM, 24 h
# [1] = stimulation: Hh conditioned medium (+Hh)
# [2] = stimulation: mock conditioned medium (-Hh)
# 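Note: flow cytometry read-out as median GFP intensity of gated cells, compounds added 30 min before Hh-conditioned or mock medium, mock-treated cells serving as unstimulated baseline.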
SMILES,normalized SmoIP GFP fluorescence [1] [%],normalized SmoIP GFP fluorescence [2] [%]
COc1ccc(-c2ccc3c(N4CCOCC4)nc(N4C[C@@H](C)O[C@@H](C)C4)nc3n2)cc1CO,62.1,-12.5
CC(=O)N1CCN(CCOc2ccc(C3CCN(C4=Nn5c(nnc5C(F)(F)F)CC4)CC3)cc2)CC1,192,15
CC(=O)Nc1nc(C)c(-c2ccc(Cl)c(S(=O)(=O)NCCO)c2)s1,130,-1.13
Cn1cc(CNCC2CCN(c3ncc(C(=O)NO)cn3)CC2)c2ccccc21,268,60.6
COc1cc(-c2ncn(/C=C\C(=O)OC(C)C)n2)cc(C(F)(F)F)c1,98.3,-0.889
CC(C)C(=O)Oc1ccc(CO)cc1[C@H](CCN(C(C)C)C(C)C)c1ccccc1 [Fesoterodine-fumarate-Toviaz],110,-4.53
CC(C)(C)C#Cc1cc(N(C(=O)[C@H]2CC[C@H](C)CC2)[C@H]2CC[C@H](O)CC2)c(C(=O)O)s1,118,10.4
CCCC(=O)Nc1ccc(OCC(O)CNC(C)C)c(C(C)=O)c1 (centres undefined) [acebutolol-hcl],106,-3.5
COc1ccccc1N1CCN(CCN2C(=O)CC3(CCCC3)CC2=O)CC1,102,-17.9
CN1[C@@H]2CC[C@H]1C[C@@H](OC(=O)c1c[nH]c3ccccc13)C2 [Tropisetron-hydrochloride],116,-14.9
C[C@]12CCC(=O)C=C1[C@@H]1C[C@@H]1[C@H]1[C@@H]3[C@@H]4C[C@@H]4[C@@]4(CCC(=O)O4)[C@@]3(C)CC[C@@H]12 [Drospirenone],110,1.03
Cc1cc(C(C)(C)C)c(O)c(C)c1CC1=NCCN1 [Oxymetazoline-hydrochloride],95.8,-3.5
CN(C)CCOc1ccc(-c2nc(-c3ccncc3)c(-c3ccc4c(c3)CC/C4=N\O)[nH]2)cc1,114,4.48
CCCCCCCN(CC)CCCC(O)c1ccc(NS(C)(=O)=O)cc1 (centres undefined) [ibutilide-fumarate],108,-6.16
O=C(O)c1ccc(N2C(=O)/C(=C\c3ccc(-c4ccc([N+](=O)[O-])cc4)o3)C=C2c2ccccc2)cc1 [4e1rcat],105,-0.265
CN(C)C(=O)Nc1cccc(-c2ccc(N(C)C)cc2)c1 [atglistatin],130,18.1
COc1ccc(CCc2nc3cc(-c4c(C)noc4C)ccc3n2C[C@H](C)N2CCOCC2)cc1Cl,144,2.75
C[C@H](Cn1cnc2c(N)ncnc21)OCP(=O)(O)O [Tenofovir],104,-4.47
C/C(=C\C(=O)Nc1ccccc1C(=O)O)c1ccc2ccccc2c1,109,-2.42
CC(=O)c1cc([N+](=O)[O-])c(Sc2cccc(Cl)c2Cl)s1,108,-4.24
COc1cc(Nc2ncc(F)c(Nc3ccc4c(n3)NC(=O)C(C)(C)O4)n2)cc(OC)c1OC,112,-1.11
Cn1cncc1[C@@](N)(c1ccc(Cl)cc1)c1ccc2c(c1)c(-c1cccc(Cl)c1)cc(=O)n2C,141,43.9
CC(C)C[C@H](NC(=O)[C@H](CCc1ccccc1)NC(=O)CN1CCOCC1)C(=O)N[C@@H](Cc1ccccc1)C(=O)N[C@@H](CC(C)C)C(=O)[C@@]1(C)CO1 [carfilzomib-pr-171],80.7,5.7
O=C(CCCCCN1C(=O)c2cccc3cccc(c23)C1=O)NO [scriptaid],163,10.9

SMILES,normalized SmoIP GFP fluorescence [1] [%],normalized SmoIP GFP fluorescence [2] [%]
CCCC(CCC)C(=O)O [Sodium-valproate],110,-4.68
COc1cc2ncnc(Nc3ccc(Cl)cc3F)c2cc1OC,99.3,-4.13
Cc1cc(O)c2c(c1)C(=O)c1cccc(O)c1C2=O [Chrysophanic-acid-Chrysophanol],133,-7.42
Cc1cc(Nc2ccc(NC(=O)c3ccc(Nc4ccnc5ccccc45)cc3)cc2)nc(N)n1,108,-3.5
C[C@H](Oc1cc(-c2cnn(C3CCNCC3)c2)cnc1N)c1c(Cl)ccc(F)c1Cl [s-crizotinib],114,7.39
O=C(O)C1(Cc2cccc(Nc3nccs3)n2)CCC(Oc2cccc(Cl)c2F)CC1 (centres undefined),179,24.4
Cc1ccc(=O)n(-c2ccccc2)c1 [pirfenidone],107,-3.16
CCCCCCCCCCCCc1ccc(S(=O)(=O)Nc2nncs2)cc1,111,1.03
COc1ccc(-c2ccc3ncc4c(c3c2)n(-c2ccc(N3CCNCC3)c(C(F)(F)F)c2)c(=O)n4C)cn1,66.3,-7.6
COc1cc2ncnc(Nc3ccc(O)c(Br)c3)c2cc1OC,112,-2.31
O=C1Nc2ccccc2/C1=C1/Nc2ccccc2C1=O [Indirubin],127,-11.4
CC(C)N(CCC(=O)c1ccc2ccccc2c1)Cc1ccccc1,119,-19
NC(=O)C(c1ccccc1)(c1ccccc1)[C@@H]1CCN(CCc2ccc3c(c2)CCO3)C1 [darifenacin-hydrobromide],116,0.0767
CC#CCn1c(N2CCC[C@@H](N)C2)nc2c1c(=O)n(Cc1nc(C)c3ccccc3n1)c(=O)n2C [linagliptin-bi-1356],118,-0.264
C=CC(=O)Nc1cccc(Nc2nc(Nc3ccc(N4CCN(C(C)=O)CC4)cc3OC)ncc2C(F)(F)F)c1,61.9,44
OC(CN1CCN(c2cccc(Cl)c2)CC1)C(c1ccccc1)c1ccccc1 (centres undefined),109,-4.89
CC(C)C[C@H](NC(=O)CNC(=O)c1cc(Cl)ccc1Cl)B(O)O,82.1,26
CCN1CCN(Cc2ccc(Nc3ncc(F)c(-c4cc(F)c5nc(C)n(C(C)C)c5c4)n3)nc2)CC1,158,50.1
Cc1ccc(C(=O)N(CCCN)[C@@H](c2oc3cc(Cl)ccc3c(=O)c2Cc2ccccc2)C(C)C)cc1,141,2.05
CCN(CC)CCNC(=O)c1c(C)[nH]c(/C=C2\C(=O)Nc3ccc(F)cc32)c1C [Sunitinib-Malate-(Sutent)],182,90.8
O=C1NC(=O)C(=Cc2ccc(-c3ccc(F)cc3)o2)S1 (stereo in doubt),102,-2.48
O=C(Nc1c(Cl)cncc1Cl)c1ccc(OC(F)F)c(OCC2CC2)c1 [Roflumilast(Daxas)],134,-8.23
Cn1cc(-c2ccc3c(c2)CCN3C(=O)Cc2cccc(C(F)(F)F)c2)c2c(N)ncnc21,131,39.3
O=c1cc(N2CCOCC2)oc2c(-c3ccccc3)cccc12,108,-5.76

SMILES,normalized SmoIP GFP fluorescence [1] [%],normalized SmoIP GFP fluorescence [2] [%]
Cc1cc(Nc2cc(CN3CCOCC3)c3nc(C)c(Cc4ccc(Cl)cc4F)n3n2)n[nH]1,109,-5.53
"Clc1ccc(Nc2nnc(Cc3ccncc3)c3ccccc23)cc1 [Vatalanib,Dihydrochloride-Salt]",125,-9.22
CN1CCN2c3ccccc3Cc3ccccc3C2C1 (centres undefined) [Mianserin-hydrochloride],115,4.04
CCN(CC)CCOc1ccc(/C(=C(\Cl)c2ccccc2)c2ccccc2)cc1 [Clomifene-citrate-Serophene],139,-11.6
CC(C)(C)Cn1c(N)nc2ccc(-c3[nH]c(C(C)(C)C)nc3-c3ccc(F)cc3)nc21,101,1.35
Cc1cncc(CN2CCC(=C3c4ccc(Cl)cc4CCc4cccnc43)CC2)c1 [rupatadine-fumarate],112,3.77
CN1CCC[C@@H]1CCO[C@](C)(c1ccccc1)c1ccc(Cl)cc1 [Clemastine-Fumarate],104,10.7
COc1cc2ncnc(Nc3ccc(F)c(Cl)c3)c2cc1NC(=O)/C=C/CN1CCCCC1,163,12.5
Cc1cccc(Nc2cc(Cl)nc(SCC(=O)O)n2)c1C,93.8,-14.3
CNC(=O)c1cc(Oc2ccc(NC(=O)Nc3ccc(Cl)c(C(F)(F)F)c3)c(F)c2)ccn1,100,27.4
CCS(=O)(=O)N1CC(CC#N)(n2cc(-c3ncnc4[nH]ccc34)cn2)C1,110,-0.775
CCN(Cc1ccncc1)C(=O)C(CO)c1ccccc1 (centres undefined) [tropicamide],104,-2.82
C#C[C@]1(OC(C)=O)CC[C@H]2[C@@H]3CCC4=C[C@@H](OC(C)=O)CC[C@@H]4[C@H]3CC[C@@]21C [ethynodiol-diacetate],100,-1.63
COc1ccc2c(Oc3ccc(NC(=O)c4c(C)n(CC(C)(C)O)n(-c5ccccc5)c4=O)nc3)ccnc2c1,158,-1.11
c1ccc(CC2=NCCN2)cc1 [tolazoline-hcl],103,-1.74
CC(C)[C@H](C(=O)Nc1ccc(C(=O)NO)cc1)c1ccccc1,299,60.6
CN(C)CCC(c1ccc(Br)cc1)c1ccccn1 (centres undefined) [brompheniramine],138,-5.17
CCC[C@H](NC(=O)[C@@H]1[C@H]2CCC[C@H]2CN1C(=O)[C@@H](NC(=O)[C@@H](NC(=O)c1cnccn1)C1CCCCC1)C(C)(C)C)C(=O)C(=O)NC1CC1 [Telaprevir(VX-950)],120,1.03
CCOC(=O)C1=C(N)Oc2ccc(Br)cc2C1C(C#N)C(=O)OCC (centres undefined),97.9,1.03
Cc1cccc(C)c1OCC(=O)N[C@@H](Cc1ccccc1)[C@@H](O)C[C@H](Cc1ccccc1)NC(=O)[C@H](C(C)C)N1CCCNC1=O [Lopinavir],117,6.52
CNCC[C@@H](Oc1ccccc1C)c1ccccc1 [atomoxetine-hydrochloride],104,-0.264
CCCCOc1ccc(C(=O)Nc2ccc(F)cc2F)cc1,99.9,-2.08
CC(C)CC(=O)Nc1n[nH]c2c1CN(C(=O)C1CCN(C)CC1)C2(C)C,41.2,20.1
CNC(=O)c1ccc(N2C(=S)N(c3ccc(C#N)c(C(F)(F)F)c3)C(=O)C2(C)C)cc1F,113,4.03
